Data reported in PubChem BioAssay (Tox21).
Results filed as inconclusive are left out. A number with no mark means an inactive call. Activity calls are given as the source filed them. The call rests on the fitted dose curve; in most records, active means well fitted activation curve with a large enough effect in the signal ratio in the repeat runs (not every such curve was filed as active); inconclusive means weak or mixed curves, or effect the other way; inactive means no such curve, though single readings can be large or run the other way; the % refers to the signal ratio.

Molecular target: Glucocorticoid receptor (Homo sapiens) (UniProt P04150)
Test: qHTS assay to identify small molecule agonists of the glucocorticoid receptor (GR) signaling pathway (AID 720691)
Conditions: GR-bla HeLa, beta-lactamase reporter ratio, 18 h; series mostly up to 62.4 µM; activation: at the top concentration
Source text: U.S. Tox21 Program National Center for Advancing Translational Sciences [NCATS] NIH Chemical Genomics Center [NCGC] U.S. Environmental Protection Agency [EPA] National Institutes of Environmental Health Sciences [NIEHS] National Toxicology Program [NTP] U.S. Food and Drug Administration [FDA] Tox21 Assay Overview: The Glucocorticoid receptor (GR) is one of the members of the nuclear receptor family of ligand-dependent transcription factors. GR plays a critical role in carbohydrate, protein and lipid metabolisms and programmed cell death. CellSensor GR-bla HeLa cell line (Invitrogen) contains a beta-lactamase reporter gene under the control of the glucocorticoid response element stably integrated into HeLa cells, a cervical cancer cell line that expresses glucocorticoid receptor. The activation of the reporter gene under culture conditions can be detected by fluorescence intensity. This cell line has been used to screen the Tox21 10K compound library and to identify the compounds that activate the GR signaling.
Tox21 Assay Protocol Summary: The GR-bla HeLa cells were dispensed at 1500 cells/6 ul/well in 1536-well black wall/clear bottom plates using a Multidrop Combi (ThermoFisher Scientific, Waltham, MA) dispenser. After the assay plates were incubated at a 37 C/5% CO2 incubator for 4 hours, 23 nL of compounds dissolved in DMSO, positive controls or DMSO only was transferred to the assay plate by a pintool station (Kalypsys, San Diego, CA). The plates were incubated at 37 C for 18 hours. After 1 uL of LiveBLAzerTM B/G FRET substrate was added using a Flying Reagent Dispenser (Aurora Discovery, San Diego, CA), the plates were incubated at room temperature for 2 hours, and fluorescence intensity was measured by an Envision plate reader (PerkinElmer, Shelton, CT).
On the % scale 0 is the no-effect control and ±100 the full control effect; potency means the concentration at half of the fitted maximal effect.

Sequence of Glucocorticoid receptor (Homo sapiens) (P04150 whole entry, looked up): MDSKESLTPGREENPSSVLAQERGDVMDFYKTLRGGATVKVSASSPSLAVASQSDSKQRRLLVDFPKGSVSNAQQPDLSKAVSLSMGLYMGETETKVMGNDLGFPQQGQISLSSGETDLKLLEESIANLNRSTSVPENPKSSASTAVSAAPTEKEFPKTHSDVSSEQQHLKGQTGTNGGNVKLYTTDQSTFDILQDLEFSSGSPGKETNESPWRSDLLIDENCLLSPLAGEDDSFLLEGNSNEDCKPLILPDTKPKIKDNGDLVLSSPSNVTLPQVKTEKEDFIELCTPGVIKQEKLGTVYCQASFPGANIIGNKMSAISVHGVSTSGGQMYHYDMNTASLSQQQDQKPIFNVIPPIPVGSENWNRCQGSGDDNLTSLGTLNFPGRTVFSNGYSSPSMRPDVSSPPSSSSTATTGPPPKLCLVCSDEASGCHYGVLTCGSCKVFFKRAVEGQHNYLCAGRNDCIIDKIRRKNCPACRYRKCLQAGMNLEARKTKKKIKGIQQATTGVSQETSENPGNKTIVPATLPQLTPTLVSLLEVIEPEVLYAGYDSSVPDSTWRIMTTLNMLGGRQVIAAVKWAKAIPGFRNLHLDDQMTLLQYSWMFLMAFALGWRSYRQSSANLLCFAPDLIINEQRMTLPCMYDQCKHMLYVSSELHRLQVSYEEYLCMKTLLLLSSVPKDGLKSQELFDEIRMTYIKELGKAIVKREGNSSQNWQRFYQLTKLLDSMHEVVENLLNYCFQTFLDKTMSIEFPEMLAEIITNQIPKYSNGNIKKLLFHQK

Point of comparison: `CCCCCCCCSCCO`, “activation” value -2.23%. Against it:
- ON(Cc1ccccc1)Cc1ccccc1 — lower, -4.84%
- O=[N+]([O-])c1cccc(S(=O)(=O)NCCNS(=O)(=O)c2cccc([N+](=O)[O-])c2)c1 — higher, 0.09%
- O=C(NCCCN1CCOCC1)c1ccc(Cl)cc1 — higher, -0.45%
- CCC(C(=O)OCCOCCN(CC)CC)c1ccccc1 (stereo not given) — higher, 0.501%
- CO/N=C1\CN(c2nc3c(cc2F)c(=O)c(C(=O)O)cn3C2CC2)CC1CN (stereo not given) — higher, 0.047%
- CCCCCCCC/C=C\CCCCCCCC(=O)OC(CO)CO — higher, -0.21%
- CCCOC(=O)c1ccc(C(=O)OCCC)nc1 — higher, 0.476%
- C[Si](NC1CCCCC1)(NC1CCCCC1)NC1CCCCC1 — lower, -8.14%
- CC(CCc1ccc2c(c1)OCO2)NN (stereo not given) — higher, -2.16%
- O=C(CCCCCCCCC#CI)Oc1ccccc1 — higher, 2.33%
- COc1ccc(CCC(=O)c2c(O)cc(O[C@@H]3O[C@H](CO)[C@@H](O)[C@H](O)[C@H]3O[C@@H]3O[C@@H](C)[C@H](O)[C@@H](O)[C@H]3O)cc2O)cc1O — higher, -0.959%
- CCC(=O)OC/C=C/c1ccccc1 — higher, 0.0327%
- O=C(O)C(Cc1cc(I)c(O)c(I)c1)c1ccccc1 (stereo not given) — lower, -5.64%
- O=c1[nH]c2ccc(S(=O)CCN3CCC(Cc4ccc(F)cc4)CC3)cc2o1 (stereo not given) — lower, -6.51%
- C=CC(=C)CCCC(C)(C)OC(C)=O — higher, 2.49%
- Nc1ccc(S(=O)(=O)O)c(N)c1 — higher, 0.546%
- NCC1CCCC(CN)C1 (stereo not given) — higher, -0.366%
- NC(=O)N(O)[C@@H]1COc2cc(OCc3ccccc3)ccc21 — lower, -2.32%
- OCC1CC=CCC1 (stereo not given) — higher, -0.0152%
- Fc1ccccc1[C@@H](F)COC1CCC(Nc2ncnc3[nH]ncc23)CC1 (stereo not given in full) — lower, -5.82%
- CCC(C(=O)OCCN(CC)CC)c1ccccc1 (stereo not given) — higher, 1.92%
- CCCCCCCC/C=C\CCCCCCCC(=O)OC — higher, 0.0441%
- CCCCCCOC(=O)CCCCCCCC(=O)OCCCCCC — higher, -1.78%
- CN1CCCN=C1/C=C/c1cccs1 — higher, 1.99%
- CCCOC(=O)c1ccc(N)cc1 — higher, 0.505%
- CO[Si](C)(OC)OC — lower, -2.86%

For `Nc1nccs1`, the Potency was “inactive”.
In the case of `Cc1oncc1C(=O)Nc1ccc(C(F)(F)F)cc1`, the Potency is reported as “inactive”.
With `N#C/C(=C1/SC[C@@H](c2ccc(Cl)cc2Cl)S1)n1ccnc1` the Potency was “inactive”.
For `CC1CC(O)CC(C)(C)C1` (stereo not given), the Potency was “inactive”.
For `CC(=O)OCC(=O)[C@@]12OC(C)(C)O[C@@H]1C[C@H]1[C@@H]3C[C@H](F)C4=CC(=O)C=C[C@]4(C)[C@@]3(F)[C@@H](O)C[C@@]12C`, the Potency was 6.4 nM (active).

Point of comparison: `Cc1occc1C(=O)Nc1ccc(C(=O)N2CCC(F)(F)/C(=C\C(=O)N3CCC(N4CCCCC4)CC3)c3ccccc32)cc1`, “activation” value -5.8% [at 29.2 µM]. Against it:
- CCCCC1C(=O)N(c2ccccc2)N(c2ccc(O)cc2)C1=O (stereo not given) — lower, -6.37% [at 29.2 µM]
- O=C(OCCOCCO)c1ccccc1Nc1cccc(C(F)(F)F)c1 — higher, -5.78% [at 29.2 µM]

Point of comparison: `O=C(O)c1ccc(CO)o1`, “activation” value 1.18% [at 79.2 µM]. Against it:
- COCC(O)CO (stereo not given) — lower, -1.61% [at 79.2 µM]
- O=Cc1c(Cl)cccc1Cl — lower, 0.887% [at 79.2 µM]
- CC(=O)Nc1ccc(N)cc1 — lower, 0.669% [at 79.2 µM]
- O=C(c1ccc(O)cc1)c1ccc(Cl)cc1 — lower, -12.9% [at 79.2 µM]
